From PubChem BioAssay AID1159580 (chemical genetic matrix, 2015)
Screen size: about 5,500 compounds; about 2,000 (36%) were called active. About 18% were inconclusive and are not listed. No stated cut-off is given here; in the data, active means normalized growth mostly below about 0.91 (no sharp cut-off); inconclusive means no clear call, values can overlap the other calls; inactive means mostly above about 0.92. The list shows a part of the results.

Experiment: chemical genetic growth profiling, strain panel (AID 1159580);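 further: tested at 20 µM; growth read once vehicle control cultures reached saturation at 30 °C; 1 = growth at the plate median or of vehicle wells; lower values mean less growth of the strain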
Conditions: growth OD

Measured: normalized growth

OC[C@H]1O[C@@](CO)(O[C@@H]2O[C@H](CO)[C@@H](O)[C@H](O)[C@H]2O)[C@@H](O[C@@H]2O[C@H](CO)[C@@H](O)[C@H](O)[C@H]2O)[C@@H]1O
active: S. cerevisiae deletion strains, locus YKR001C, strain vps1, active compounds read low 1.11 [resistant]
inactive: S. cerevisiae deletion strains, locus YJR043C, strain POL32, active compounds read low 1.04 | S. cerevisiae deletion strains, locus YJR066W, strain TOR1, active compounds read low 0.956 | S. cerevisiae deletion strains, locus YKL009W, strain mrt4, active compounds read low 1.03 | S. cerevisiae deletion strains, locus YKL068W, active compounds read low 0.997 | S. cerevisiae deletion strains, locus YKL085W, strain MDH1 (second series), active compounds read low 1.01 | S. cerevisiae deletion strains, locus YKL085W, strain MDH1, active compounds read low 1.01 | S. cerevisiae deletion strains, locus YKL160W, strain elf1, active compounds read low 1.02 | S. cerevisiae deletion strains, locus YKR026C, strain gcn3, active compounds read low 0.994 | S. cerevisiae deletion strains, locus YKR091W, strain srl3, active compounds read low 1.01 | S. cerevisiae deletion strains, locus YLL001W, strain dnm1, active compounds read low 0.996 | S. cerevisiae deletion strains, locus YLL026W, active compounds read low 1.02 | S. cerevisiae deletion strains, locus YLL041C, strain sdh2, active compounds read low 1.01 | S. cerevisiae deletion strains, locus YLR027C, strain aat2, active compounds read low 1.01 | S. cerevisiae deletion strains, locus YLR039C, strain RIC1, active compounds read low 1.18 | S. cerevisiae deletion strains, locus YLR058C, strain SHM2, active compounds read low 1.03 | S. cerevisiae deletion strains, locus YLR102C, strain apc9, active compounds read low 1.02 | S. cerevisiae deletion strains, locus YLR113W, strain HOG1, active compounds read low 0.986 | S. cerevisiae deletion strains, locus YLR221C, strain rsa3, active compounds read low 1.01 | S. cerevisiae deletion strains, locus YLR258W, strain gsy2, active compounds read low 1.02 | S. cerevisiae deletion strains, locus YLR262C, strain YPT6 (second series), active compounds read low 1 | S. cerevisiae deletion strains, locus YLR262C, strain YPT6, active compounds read low 1.16 | S. cerevisiae deletion strains, locus YLR268W, strain sec22, active compounds read low 1.05 | S. cerevisiae deletion strains, locus YLR320W, strain mms22, active compounds read low 1.03 | S. cerevisiae deletion strains, locus YLR330W, strain CHS5, active compounds read low 1.02 | S. cerevisiae deletion strains, locus YLR342W, strain FKS1 (second series), active compounds read low 1.08 | S. cerevisiae deletion strains, locus YLR342W, strain FKS1, active compounds read low 1.02 | S. cerevisiae deletion strains, locus YLR357W, strain rsc2, active compounds read low 0.991 | S. cerevisiae deletion strains, locus YLR370C, strain arc18, active compounds read low 1.03 | S. cerevisiae deletion strains, locus YLR371W, strain rom2, active compounds read low 0.999 | S. cerevisiae deletion strains, locus YLR384C, strain iki3, active compounds read low 1.01 | S. cerevisiae deletion strains, locus YLR418C, strain cdc73, active compounds read low 1.09 | S. cerevisiae deletion strains, locus YML016C, strain PPZ1, active compounds read low 1.01 | S. cerevisiae deletion strains, locus YML032C, strain rad52, active compounds read low 1.03 | S. cerevisiae deletion strains, locus YML120C, strain ndi1, active compounds read low 1.03 | S. cerevisiae deletion strains, locus YML124C, strain tub3, active compounds read low 1.01 | S. cerevisiae deletion strains, locus YMR058W, strain fet3, active compounds read low 1.02 | S. cerevisiae deletion strains, locus YMR078C, strain ctf18, active compounds read low 1.02 | S. cerevisiae deletion strains, locus YMR125W, strain sto1, active compounds read low 1.02 | S. cerevisiae deletion strains, locus YMR129W, active compounds read low 1.03 | S. cerevisiae deletion strains, locus YMR205C, strain PFK2, active compounds read low 1.04 | S. cerevisiae deletion strains, locus YMR223W, strain ubp8, active compounds read low 1.03 | S. cerevisiae deletion strains, locus YMR231W, strain pep5, active compounds read low 1.01 | S. cerevisiae deletion strains, locus YMR263W, strain SAP30, active compounds read low 1.02 | S. cerevisiae deletion strains, locus YMR307W, strain GAS1, active compounds read low 1.03 | S. cerevisiae deletion strains, locus YNL067W, strain RPL9B, active compounds read low 1.03 | S. cerevisiae deletion strains, locus YNL071W, strain lat1, active compounds read low 1.01 | S. cerevisiae deletion strains, locus YNL128W, strain TEP1, active compounds read low 1.03 | S. cerevisiae deletion strains, locus YNL183C, strain NPR1, active compounds read low 0.946 | S. cerevisiae deletion strains, locus YNL209W, strain ssb2, active compounds read low 1.02 | S. cerevisiae deletion strains, locus YNL233W, strain BNI4, active compounds read low 1.06 | S. cerevisiae deletion strains, locus YNL248C, strain rpa49, active compounds read low 1.01 | S. cerevisiae deletion strains, locus YNL250W, strain rad50, active compounds read low 1.03 | S. cerevisiae deletion strains, locus YNL271C, strain bni1, active compounds read low 1.02 | S. cerevisiae deletion strains, locus YNL298W, strain CLA4, active compounds read low 1.02 | S. cerevisiae deletion strains, locus YNL307C, strain MCK1, active compounds read low 1.01 | S. cerevisiae deletion strains, locus YNL322C, strain KRE1 (second series), active compounds read low 1.02 | S. cerevisiae deletion strains, locus YNR049C, strain mso1, active compounds read low 1.02 | S. cerevisiae deletion strains, locus YNR052C, strain pop2, active compounds read low 1.03 | S. cerevisiae deletion strains, locus YOL006C, strain TOP1, active compounds read low 1.23 | S. cerevisiae deletion strains, locus YOL012C, strain htz1 1.32 | S. cerevisiae deletion strains, locus YOL147C, strain pex11, active compounds read low 1 | S. cerevisiae deletion strains, locus YOR001W, strain rrp6, active compounds read low 1 | S. cerevisiae deletion strains, locus YOR061W, strain CKA2, active compounds read low 1.04 | S. cerevisiae deletion strains, locus YOR069W, strain VPS5, active compounds read low 1.02 | S. cerevisiae deletion strains, locus YOR070C, strain gyp1, active compounds read low 1.01 | S. cerevisiae deletion strains, locus YOR080W, strain dia2, active compounds read low 1.02 | S. cerevisiae deletion strains, locus YOR083W, strain WHI5, active compounds read low 1.01 | S. cerevisiae deletion strains, locus YOR106W, strain vam3, active compounds read low 1 | S. cerevisiae deletion strains, locus YOR136W, strain idh2, active compounds read low 1.02 | S. cerevisiae deletion strains, locus YOR144C, strain elg1, active compounds read low 1.02 | S. cerevisiae deletion strains, locus YOR184W, strain ser1, active compounds read low 1.06 | S. cerevisiae deletion strains, locus YOR231W, strain MKK1, active compounds read low 1 | S. cerevisiae deletion strains, locus YOR265W, strain rbl2, active compounds read low 1.01 | S. cerevisiae deletion strains, locus YOR270C, strain vph1, active compounds read low 1.05 | S. cerevisiae deletion strains, locus YOR290C, strain snf2, active compounds read low 0.981 | S. cerevisiae deletion strains, locus YOR316C, strain cot1, active compounds read low 1.02 | S. cerevisiae deletion strains, locus YPL051W, strain arl3, active compounds read low 1.01 | S. cerevisiae deletion strains, locus YPL055C, strain LGE1, active compounds read low 1.08 | S. cerevisiae deletion strains, locus YPL078C, strain atp4, active compounds read low 1 | S. cerevisiae deletion strains, locus YPL106C, strain sse1, active compounds read low 1.02 | S. cerevisiae deletion strains, locus YPL240C, strain hsp82, active compounds read low 1.03 | S. cerevisiae deletion strains, locus YPL256C, strain CLN2, active compounds read low 1 | S. cerevisiae deletion strains, locus YPR119W, strain clb2, active compounds read low 1.03 | S. cerevisiae deletion strains, locus YPR141C, strain kar3, active compounds read low 1.02 | S. cerevisiae deletion strains, locus YPR163C, strain tif3, active compounds read low 1.04 | S. cerevisiae deletion strains, locus YPR167C, strain met16, active compounds read low 1.02 | S. cerevisiae deletion strains, strain wtn01, active compounds read low 1.04 | S. cerevisiae strains, strain wild type, active compounds read low 1.04
